Measurements from PubChem BioAssay AID602163 (The Scripps Research Institute Molecular Screening Center, 2012).
Hit rate of the full screen: of about 360,000 compounds, about 1,100 (0.31%) were called active. No stated cut-off is given here; in the data, active means activation above about 7.5%; inactive means the rest. Many of the other results were omitted from the sample, so actives are more common in it than they were.

What follows are molecules tested on Methionine sulfoxide reductase A (Bos taurus) (assay: bovine MsrA enzyme activators, primary screen, biochemical, absorbance, HTS (AID 602163;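 further: 0% = vehicle and 100% = reference activator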)). Details: purified bovine MsrA, absorbance read-out; at 10.6 µM; active compounds read high.
In the case of `CC(=O)NC(Cc1c[nH]c2ccccc12)C(=O)NCCc1ccccc1` (configuration not stated), the activation was -3.82% (inactive). For `CC(=O)NC(Cc1c[nH]c2ccccc12)C(=O)O` (configuration not stated), the activation was 9.9% (active). With `O=C(N[C@@H](Cc1c[nH]c2ccccc12)C(=O)O)OCC1c2ccccc2-c2ccccc21` the activation was 0.63% (inactive). In the case of `NS(=O)(=O)c1cccc(NC(=O)CC23CC4CC(CC(Br)(C4)C2)C3)c1`, the activation was -2.66% (inactive). For `C#CCO[C@@H]1C[C@H](n2cnc3c(=O)[nH]c(NC(=O)C(C)C)nc32)O[C@@H]1CO`, the activation was -0.46% (inactive). For `COc1cc(NC(=O)c2ccccc2)c(OC)cc1NC(=O)Cc1ccccc1`, the activation was 0.53% (inactive). For `O=C(NC1=CC(=O)c2ccccc2C1=O)c1ccccc1`, the activation was 18.2% (active). With `C/C(=N\NC(=O)c1ccc(C)cc1)C1C(=O)c2ccccc2C1=O` the activation was -5.75% (inactive). `O=C(CSCc1c(Cl)cccc1Cl)NN1C(=O)c2ccccc2C1=O` was tested, and the activation was -2.13% (inactive). With `O=C(COC(=O)Cc1ccc(Br)cc1)Nc1ccc(N2CCOCC2)cc1` the activation was -1.14% (inactive). `O=C(CSc1n[nH]c(-c2cccs2)n1)N1CCCCC1` was tested, and the activation was 8.31% (active). For `Cn1c(SCC(=O)N2CCCC2)nnc1-c1cccs1`, the activation was -0.73% (inactive). In the case of `O=C(CSc1ncccn1)N1CCCC1`, the activation was -3.29% (inactive). In the case of `CCCCn1c(N)c(N(CC(C)C)C(=O)CSc2ccc([N+](=O)[O-])cc2)c(=O)[nH]c1=O`, the activation was -3.75% (inactive). `COc1ccc([C@H]2CC(=O)C=C(/C=C/c3ccccc3)C2)cc1` was tested, and the activation was 8.06% (active). In the case of `COc1ccc([C@H]2CC(=O)C=C(/C=C/c3ccc(Cl)cc3)C2)cc1`, the activation was -1.21% (inactive). With `COc1ccc([C@H]2CC(=O)C=C(c3ccc(C)cc3)C2)cc1` the activation was -3.05% (inactive). In the case of `O=C(Nc1cccn(Cc2c(Cl)cccc2Cl)c1=O)c1ccc(Cl)cc1`, the activation was 2.68% (inactive). With `CC(Sc1nnc(CNC(=O)c2ccccc2F)n1C)C(=O)Nc1nccs1` (configuration not stated) the activation was 0.09% (inactive). `O=C(Nc1ccccc1F)c1ccccc1-c1ccccc1` was tested, and the activation was -1.97% (inactive). In the case of `O=C(O)c1ccccc1-c1ccccc1C(=O)Nc1cccc2ccccc12`, the activation was 11.4% (active). With `O=C(O)c1ccccc1-c1ccccc1C(=O)Nc1nccs1` the activation was -2.03% (inactive). In the case of `O=C(O)c1ccccc1NC(=O)c1ccccc1-c1ccccc1C(=O)O`, the activation was 7.87% (active). For `O=C(O)c1ccccc1-c1ccccc1C(=O)NCCc1ccccc1`, the activation was -13.5% (inactive). For `O=C(O)c1ccccc1-c1ccccc1C(=O)Nc1ccccc1Br`, the activation was -10.3% (inactive). For `N#Cc1ccc(OCCN2C(=O)NC3(CCSC3)C2=O)cc1` (configuration not stated), the activation was -0.26% (inactive). `CC(=O)C1=C(O)C(=O)N(c2ccc(Br)cc2)C1c1ccc([N+](=O)[O-])cc1` (configuration not stated) was tested, and the activation was -4.41% (inactive). With `CC(=O)c1ccc(-n2nnnc2SCC(=O)N2CCN(C(=O)c3ccco3)CC2)cc1` the activation was -6.56% (inactive). `CN1c2ccc(C=O)c3c(C=O)ccc(c23)N(C)C1(C)C` was tested, and the activation was 9.27% (active). In the case of `CCOc1ccc2nc(N3CCCN(C(=O)Nc4ccccc4C)CC3)c(C#N)cc2c1`, the activation was -1.05% (inactive). In the case of `Cc1ccccc1NC(=O)c1nn(-c2ccc(F)c(F)c2)ccc1=O`, the activation was 0.66% (inactive). With `COc1ccc2cc(C(=O)C3CCCN(C(=O)c4sc(C)nc4C)C3)ccc2c1` (configuration not stated) the activation was -0.96% (inactive). In the case of `NC1=CC(=O)C(=O)c2cccnc21`, the activation was 15.2% (active). With `COc1ccc(S(=O)(=O)NC(=O)C2(C)CCN2C(=O)COc2ccc(Cl)cc2)cc1` (configuration not stated) the activation was -2.84% (inactive). For `O=C1C(Sc2cccc(F)c2)=C[C@@]2(O)CC[C@@H](O)[C@]1(Sc1cccc(F)c1)[C@H]2O`, the activation was 11.4% (active). In the case of `O=C(OCC(=O)N1CCc2ccccc21)C1CCCN1S(=O)(=O)c1ccc(Cl)cc1` (configuration not stated), the activation was -1.01% (inactive). In the case of `O=C(O)Cc1ccc(NC(=O)C2CCCCC2C(=O)O)cc1` (configuration not stated), the activation was 8.45% (active). In the case of `Cc1cc(OCc2cc(C(=O)NCc3cc(C(C)C)no3)no2)cc(C)c1Cl`, the activation was -8.01% (inactive). For `C[C@H](NC(=O)c1ccccc1Cl)C(=O)OCC(=O)N1CCN(c2ccccc2)CC1`, the activation was 1.01% (inactive). `CC1=NNC(=O)C1CCC(=O)N/N=C(\C)c1ccc(Cl)cc1` (configuration not stated) was tested, and the activation was 19.6% (active). In the case of `CC1(C)CC(=O)C(C=NCc2cccnc2)=C(O)C1`, the activation was -1.39% (inactive). `COc1cc(C)nc(N2CCCC(C(=O)NCC(C)C)C2)n1` (configuration not stated) was tested, and the activation was -8.78% (inactive). For `CCN(/N=C/c1ccc(N(C)C)cc1)c1nc2ccccc2[nH]1`, the activation was -3.63% (inactive). For `CC(C)C[C@H]1CNC(=O)C(=O)N1C[C@@H]1CCCN1C[C@H](Cc1ccccc1)N1C[C@H](CC(C)C)N(CC2CCCCCC2)C(=O)C1=O`, the activation was -1.34% (inactive). For `CCCc1c(C)nc2c(Br)cccc2c1Cl`, the activation was -2.47% (inactive). In the case of `CCCCNC(=O)OC(C)CNC(=O)OC` (configuration not stated), the activation was 8.8% (active). `CCC(C)CCN1CCN=C1N(C)C` (configuration not stated) was tested, and the activation was -6.93% (inactive). In the case of `Cc1cccc(-n2cnc(C(=O)NNC(=S)Nc3ccccc3)c2)n1`, the activation was -2.6% (inactive). For `S=c1nccc(-c2cc(Cl)sc2Cl)[nH]1`, the activation was -10.9% (inactive). In the case of `COc1ccccc1CNC(=O)c1cc(-c2cc(F)ccc2OC)n[nH]1`, the activation was 1.13% (inactive). `O=C(Nc1ccc2c(c1)OCCO2)C(c1ccc(F)cc1)N1CCCCC1` (configuration not stated) was tested, and the activation was -9.07% (inactive). `S=c1[nH]nc2c3c4c(sc3ncn12)CCCC4` was tested, and the activation was 12.9% (active). For `O=C(COC(=O)c1n[nH]c2ccccc12)Nc1ccccc1Br`, the activation was -2.21% (inactive). `COc1ccccc1-n1cn[nH]c1=S` was tested, and the activation was 9.25% (active). `COc1cc(NC(=O)COC(=O)c2cnc(C)cn2)c(C)cc1[N+](=O)[O-]` was tested, and the activation was -4.41% (inactive). For `Cn1c(CCCOc2ccc(Cl)cc2Cl)n[nH]c1=S`, the activation was -3.29% (inactive). For `CCn1c(SCC(=O)Nc2cc(C)ccc2C)nnc1-c1cnccn1`, the activation was -14% (inactive). With `CCCN(CC(=O)Nc1ccccc1C)C(=O)c1ccc2[nH]c3c(c2c1)CC(C)CC3` (configuration not stated) the activation was 17.2% (active). In the case of `Cc1ccc(NC(=O)C2CC2c2ccccc2)cc1` (configuration not stated), the activation was 1.6% (inactive). `COc1ccc(CN(C)C(=O)Cc2c[nH]c3ccccc23)c(OC)c1OC` was tested, and the activation was -0.09% (inactive). `COC(=O)CN1C(=O)C(O)=C(C(C)=O)C1c1ccc([N+](=O)[O-])cc1` (configuration not stated) was tested, and the activation was 8.27% (active). For `O=C1CCC(C(=O)N2CCC(O)(c3ccccc3)CC2)CN1CCc1ccccc1` (configuration not stated), the activation was -3.3% (inactive). With `CC1Oc2ccccc2N(Cc2cccnc2)C1=O` (configuration not stated) the activation was -2.41% (inactive). With `CCCNCc1cc(OCC)c(OCC(=O)Nc2ccccc2)cc1Br` the activation was -1.95% (inactive). For `Nn1c(SCC(=O)Nc2ccc3c(c2)CCC3)nnc1C1CC1`, the activation was 0.99% (inactive). With `Cc1nc(NNC(=O)c2ccccc2)cc(-c2ccccc2)n1` the activation was 1.76% (inactive). For `CN1CCN(c2ccc3c(c2)OC[C@H](Cc2ccccc2)NS3(=O)=O)CC1`, the activation was -2% (inactive). With `CCOCCCNCc1ccc(OCc2ccc(F)cc2)c(OC)c1` the activation was -0.52% (inactive). `COc1cc(F)c(C2=CC(=O)CC(C)(C)C2)cc1F` was tested, and the activation was -3.81% (inactive). `CCN(CC)CCCC(C)n1c2nc(=O)[nH]c(=O)c-2nc2cc(Cl)ccc21` (configuration not stated) was tested, and the activation was 11.7% (active). In the case of `NC(N)=Nc1nc2ccc(Br)cc2c(=O)[nH]1`, the activation was -1.23% (inactive). `O=C1Oc2ccccc2C(=O)/C1=C/c1ccccc1O` was tested, and the activation was -0.91% (inactive). For `CC1CCC2CCCCC2N1C(=O)c1cc([N+](=O)[O-])cc([N+](=O)[O-])c1` (configuration not stated), the activation was -1.47% (inactive). In the case of `CCc1ccc(NC(=O)CSc2nnc(-c3cnccn3)n2Cc2ccco2)cc1`, the activation was 10.3% (active). For `COc1ccc(/C=C/C2=CC(C)(C)NC(=S)N2)c(OC)c1`, the activation was -3.37% (inactive). `COc1ccc(C(=O)OCC(=O)Nc2ccc3[nH]c(=O)[nH]c3c2)c(OC)c1OC` was tested, and the activation was 1.62% (inactive). In the case of `O=C(NC1CCN(C(=S)Nc2ccc(Cl)cc2)CC1)C1CCCCC1`, the activation was -9.13% (inactive). `Cc1ccc(S(=O)(=O)n2nc(OC(=O)C(C)(C)C)cc2N)cc1` was tested, and the activation was 19.7% (active). In the case of `Brc1ccc(-c2n(-c3ccccn3)c3ccccc3[n+]2-c2ccccn2)cc1`, the activation was -3.31% (inactive). For `CCn1c(=S)[nH]c2sc3c(c2c1=O)CCCCC3`, the activation was 1.11% (inactive). `CC(NS(=O)(=O)c1ccccc1)c1n[nH]c(=S)n1-c1ccccc1` (configuration not stated) was tested, and the activation was -0.57% (inactive). `COc1ccccc1NC(=O)CCN1CCN(c2ccc(Cl)cc2)CC1` was tested, and the activation was -3.09% (inactive). With `O=C(Nc1ccc2c(c1)C(=O)OC2)Nc1cccc2ccccc12` the activation was -5.72% (inactive). `O=C(NC1CCc2ccccc21)C12CN(Cc3ccccc3)CC1C(c1cccc([N+](=O)[O-])c1)=NO2` (configuration not stated) was tested, and the activation was -4.81% (inactive). In the case of `COc1ccc(S(=O)(=O)N2CCOCC2)cc1NC(=O)Cc1coc2cc(C)ccc12`, the activation was -1.58% (inactive). With `COc1ccccc1C(=O)Nc1ccc(OCC(=O)N2CCCCC2)cc1` the activation was -2.88% (inactive). In the case of `C=CCN1C(=O)C2(OCCCO2)c2cccc(Cl)c21`, the activation was -1.83% (inactive). In the case of `NC(=O)NCCCC(=O)O`, the activation was 5.76% (inactive). With `CCOC(=O)c1cc(-c2ccccc2C)n(Cc2cc(C)no2)n1` the activation was -2.88% (inactive). `CC(=O)N(O)CCCCCNC(=O)CCC(=O)N(O)CCCCCNC(=O)CCC(=O)N(O)CCCCCNC(=O)CCC(=O)O` was tested, and the activation was 8.82% (active). With `COc1ccccc1NC(=O)C1CCCN1S(=O)(=O)c1ccc(Cl)cc1` (configuration not stated) the activation was -9.31% (inactive). With `CC(C)Cn1cnc2c(SCc3ccc(Cl)cc3)nc(N)nc21` the activation was -1.84% (inactive).
